Vaccinia mCherry: qHTS for Stage-Specific Inhibitors of Vaccinia Orthopoxvirus: mCherry Reporter Primary qHTS | Vaccinia virus mCherry reporter infection, fluorescence | AID 720579, 2013 | Potency, µM (doses to about 36.5 µM), inactives show at the top dose activity change, negative = inhibition, usual class: inhibitors | actives 0.63% (n = 310,000); calls by dose curve; tested in A549 cells; note: potency is the fitted concentration of half-maximal effect; % is set by controls: 0 for no effect and ±100 for the full control effect; nearly all actives have a fitted effect of over 35% in size
Shiga toxin inh: A qHTS for Small Molecule Inhibitors of Shiga Toxin. inhibition, % at 38.7 µM. actives 9.2% (n = 290,000). Vero cells, Shiga toxin protein synthesis inhibition reporter. AID 2315, 2010; in the data active = inhibition mostly above about 28%, no sharp cut-off; inactive = mostly below about 43%; note: 0% is about no effect
Cycloheximide cs: Cycloheximide Counterscreen for Small Molecule Inhibitors of Shiga Toxin; cell reporter, cycloheximide protein synthesis inhibition counterscreen; max response, %; actives 12% (n = 300,000); AID 2314, 2010; in the data active = max response mostly above about 13%, no sharp cut-off; inactive = mostly below about 14%; note: read at 38.3 µM for the half of the compounds with a filed dose; 0% is about no effect
Marburg entry inh: qHTS for inhibitors of binding or entry into cells for Marburg Virus. Marburg virus pseudotyped entry inhibition, cell reporter. Potency, µM (series often up to 37.8 µM), inactives show at the top dose activity change, negative = inhibition, most hits filed as inhibitors. actives 1.8% (n = 300,000). AID 540276, 2011; calls by dose curve; tested in HEK293 cells; note: potency is the fitted concentration of half-maximal effect; % is set by controls: 0 for no effect and ±100 for the full control effect
Vaccinia Venus: qHTS for Stage-Specific Inhibitors of Vaccinia Orthopoxvirus: Venus Reporter Primary qHTS | Vaccinia virus Venus reporter expression, fluorescence | Potency, µM (doses to about 36.5 µM), for the others: at the top dose activity change, negative = inhibition, hits mostly inhibitors | actives 0.46% (n = 330,000) | AID 720580, 2013; calls by dose curve; tested in A549 cells; note: potency is the fitted concentration of half-maximal effect; % is set by controls: 0 for no effect and ±100 for the full control effect; nearly all actives have a fitted effect of over 30% in size
Lassa entry inh: qHTS for Inhibitors of binding or entry into cells for Lassa Virus. Lassa virus pseudotype entry inhibition, cell reporter. Potency, µM (series often up to 37.9 µM), for inactives: at the highest dose activity change, negative = inhibition, actives largely listed as inhibitors. actives 1.2% (n = 300,000). AID 540256, 2011; calls by dose curve; tested in HEK293 cells; note: potency is the fitted concentration of half-maximal effect; % is set by controls: 0 for no effect and ±100 for the full control effect; nearly all actives have a fitted effect of over 50% in size
Numbers without * were called inactive; i = inactive; ? = inconclusive; . = no result given; + = active, no number; [ ] = another dose, or the depositor's remark. The sample as a whole holds a higher share of hits than the screen did.

SMILES	Vaccinia mCherry	Shiga toxin inh	Cycloheximide cs	Marburg entry inh	Vaccinia Venus	Lassa entry inh
O=C(NCCc1nnc2n1CCN(Cc1ccc(F)cc1)CC2)c1ccco1	-3.0%	.	.	.	-14.1%	.
Cc1nc2ccc(C(=O)OCc3nnc(-c4ccccc4)o3)cc2nc1C	i	-8.8	10.3*	0.3%	-5.4%	8.9%
COc1ccc2c(c1)S/C(=C\C(=O)c1ccncc1)N2C	-22.4%	109.8*	46.7*	-18.3%	-19.8%	7.7%
CS(=O)(=O)CCNCc1ccc(-c2ccc3ncnc(Nc4ccc(OCc5cccc(F)c5)c(C(F)(F)F)c4)c3c2)o1	.	.	.	.	.	19.9µM*
O=C(C1=C(O)C(=O)N(CCN2CCOCC2)[C@H]1c1cccnc1)c1cc2ccccc2o1	.	.	.	0.8%	.	.
Cc1cccc(C(=O)NNC(=O)C23CC4CC(CC(C4)C2)C3)c1O	-19.2%	82.1	14.0*	-12.5%[46.1 µM]	-15.2%	2.1%
COC(=O)c1ccc(NC(=O)C(C)Sc2nc(=O)cc(N)n2CCc2ccccc2)cc1 (configuration not stated)	-1.9%	.	.	?	-3.1%	7.0%[46.1 µM]
c1ccc2c3c([nH]c2c1)CCCC3	43.4%	.	.	.	-9.8%	.
Cn1c(=O)oc2cc(S(=O)(=O)NCCC(=O)Nc3ccc4c(c3)OCCO4)ccc21	.	14.4	19.7*	-5.9%	.	25.9%
O=C(CSc1nnc(Cc2cccs2)n1-c1ccccc1)NC1CCCCC1	i	-11.9	4.8	-18.8%	-21.6%	14.1µM*
CN1CCN(NC(=O)c2cccc3ccccc23)CC1	4.5%	-5.1	-1.2	-5.2%	1.5%	-14.2%
Cc1onc(-c2ccccc2Cl)c1C(=O)NCc1ccccc1F	.	-9.4	-0.3	.	.	.
CC(C)c1ccc(N2C(=O)CC(Sc3ncn[nH]3)C2=O)cc1 (configuration not stated)	-7.1%	7.9	0.2	-22.8%	-0.8%	1.7%
CS(=O)(=O)c1ccc2nc(NC(=O)CCC(=O)c3cccs3)sc2c1	-22.5%	44.8	16.8*	-6.7%	-17.2%	8.2%
O=C(COC(=O)c1cccc(OC(F)F)c1)NC1CCCC1	i	-9.5	-3.0	?	-15.3%	-3.9%[46.1 µM]
Cc1ccc(C(=O)/C=C2\NCC(C)NC2=O)cc1 (configuration not stated)	-6.8%	26.7	-2.1	5.62µM*	0.3%	8.91µM*
Cc1ccc(Nc2ccc(N3CCN(C(=O)c4ccc([N+](=O)[O-])cc4)CC3)nn2)cc1	-22.2%	.	.	.	-9.9%	18.0%[46.1 µM]
CC(C)c1ccc2c(c1)C1(NN=C(c3ccccc3)S1)C(=O)N2 (configuration not stated)	.	68.0*	33.2*	?	?	?
CC(C)NC(=O)c1onc(CSc2ccncc2)c1C(=O)NC(C)C	-1.0%	.	.	.	-6.8%	.
COc1ccc(NC(=O)c2noc(C(C)C)c2[N+](=O)[O-])cc1	i	50.0*	36.5*	0.4%[46.1 µM]	-20.3%	-6.2%[46.1 µM]
CC(=O)c1ccc(Nc2nc(C)cc(C)n2)cc1	-18.0%	95.0	28.2*	10.3%	-0.9%	2.5%
O=C(Nc1ccccc1)c1cccc(C(=O)Nc2ccccc2)n1	i	-4.8	-2.4	-1.2%[46.1 µM]	-6.8%	0.5%[46.1 µM]
CC(C)CN(C)Cc1c(C(=O)N2CCc3ccccc3C2)nc2ccc(Cl)cn12	-2.0%	-8.8	0.8	11.2µM*	-13.8%	-5.3%
CC(C)N1C(=S)N(Cc2ccco2)C(=O)C1CC(=O)Nc1ccccc1 (configuration not stated)	-7.4%	-9.1	-2.2	2.1%[46.1 µM]	5.4%	-14.5%
COCCN(C)C(=O)c1cnn(-c2nccc(-c3cc(OC)ccc3OC)n2)c1C	i	.	.	.	-2.6%	.
SMILES	Vaccinia mCherry	Shiga toxin inh	Cycloheximide cs	Marburg entry inh	Vaccinia Venus	Lassa entry inh
Cc1ccc2nc(NC(=O)CS(=O)(=O)Cc3ccccc3)sc2c1	i	23.1	3.7	1.3%[46.1 µM]	-12.5%	-10.9%
O=C1CCCC/C1=C\Nc1ccc(S(=O)(=O)Nc2cnc3ccccc3n2)cc1	.	27.0	-1.1	.	.	.
CCCCNC(=S)N/N=C/c1sccc1C	-8.6%	35.8	8.5	?	-8.9%	?
Cc1ccc(OCc2cc(C(=O)N3CCc4sccc4C3)no2)cc1C	-12.6%	13.9	17.3	0.7%	-16.2%	?
CCOc1ccc(CCNc2ncnc3onc(-c4ccc(F)cc4)c23)cc1OCC	-15.4%	.	.	.	-8.1%	?
COc1ccc(NC(=O)c2c(Cl)nc3ccccn23)cc1	i	74.0*	31.7*	12.8%[46.1 µM]	-12.2%	?
CCn1nc(C)c(CN2Cc3ccccc3OC(c3ccccc3OC)C2)c1C (configuration not stated)	-12.7%	.	.	.	-4.7%	.
Cc1ccc(-c2cn(-c3ccc(Cl)cc3)c(S(=O)(=O)CC(=O)Nc3ccccc3)n2)cc1	?	.	.	?	?	-21.5%[46.1 µM]
C=CCn1c(C)c(/C=C/c2cc[n+](C)cc2)c2ccccc21	-6.8%	.	-2.6	2.82µM*	161.2%	?
CC(=O)c1ccc(S(=O)(=O)Nc2cccc(-c3ccc(N4CCCCC4)nn3)c2)cc1	-16.6%	.	.	.	-15.7%	-23.2%[46.1 µM]
O=C(Nc1cccc(F)c1)N1CCC(c2ccccc2)CC1	.	73.7*	41.4*	.	.	.
O=C(NCC(c1cccs1)N1CCOCC1)c1cn(-c2ccccc2)nc1-c1ccc(Cl)cc1 (configuration not stated)	-12.5%	.	.	10µM*	?	-24.8%
O=C(Nc1ncc(Cc2ccccc2)s1)C1=NCCN1	-9.3%	58.0*	15.5	-13.0%[46.1 µM]	-12.2%	-7.5%
Cc1ccc(/C=C2/C(=O)c3ccc(C(=O)O)cc3C2=O)o1	-3.9%	-9.1	-1.3	?	9.0%	?
CCCCCCCCCCn1c2c(c(=N)c3c1CCC3)CCC2	12.6µM*	-27.8	-3.5	?	10µM*	?
COCCn1c(COc2ccc(OC)cc2)nc2ccccc21	-5.9%	48.5*	22.5*	-15.6%	-4.7%	12.2%
COc1ccc(-c2cc3c(=O)n(CC(=O)NCCCN4CCC(Cc5ccccc5)CC4)ncn3n2)cc1	.	45.3*	23.0*	.	.	.
CCOc1cc2nc(-c3ccc(OC)c(OC)c3)nc(N3CCOCC3)c2cc1OC	11.2µM*	15.0	-2.4	2.51µM*	?	?
Cc1nc2cc(NC(=O)[C@@H]3C[C@@H](Sc4ccccn4)CN3C3CCCCCC3)ccc2s1	i	.	.	.	-18.0%	.
CC(C)(C)C(=O)OC/C(N)=N/OC(=O)c1ccccc1	-11.5%	30.8	39.6*	?	-10.6%	-10.0%[46.1 µM]
COC(=O)[C@@H]1C[C@]2(OC(=O)c3ccccc3)C=CC(=O)C[C@@H]2N1C(=O)OCc1ccccc1	i	-17.6	-5.3	?	-11.4%	7.31µM*
Cc1ccc2nc(-c3ccc(NC(=S)NC(=O)CC(C)C)cc3)sc2c1	.	+	34.1*	?	.	?
Cc1ccc(C(=O)NCC(=O)NC2CCCCCC2)cc1	-23.7%	25.5*	+	7.6%	-22.3%	25.1%
CCc1ccccc1NC(=O)Cn1nnc(-c2cccnc2)n1	.	-17.8	-8.6	-7.6%	.	-5.3%
COCCN1CCN(C(=O)c2ccc3oc(CCCc4ccccc4)nc3c2)CC1	-6.3%	111.8*	22.9*	-2.8%[46.1 µM]	-6.8%	21.0%
CCN(CC(=O)Nc1ccc2c(c1)OCCO2)C(=O)/C=C/c1ccc(OC)cc1OC	-8.5%	59.8*	28.5*	13.3%	-19.5%	-11.8%
Cc1ccc(C23CC4CC(CC(CC(=O)N5CCOCC5)(C4)C2)C3)cc1	.	6.4	-2.4	?	.	8.2µM*
Cc1ccc(/C=C\c2nccc3c2[nH]c2ccccc23)cc1	?	58.6	33.2*	?	-16.0%	-11.3%[46.1 µM]

Bioassay records from PubChem BioAssay.
